Measured values as given in ChEMBL document CHEMBL3988442, “University of Dundee, Small-Polar-MMV Screening Library” (2021).
For part of these data: Results with a measured potency or affinity are listed apart.

How the values were obtained:
Parameters in all cases: scale not given: direction of the effect not stated beside the values
[1] = molecular target: Protein translocase subunit SecA (Escherichia coli (strain K12)) (UniProt P10408); test: Assay to Identify E. coli SecA ATPase Inhibitors; assay type: functional; settings: 30 µM
Protein translocase subunit SecA (Escherichia coli (strain K12)), sequence (P10408 whole entry): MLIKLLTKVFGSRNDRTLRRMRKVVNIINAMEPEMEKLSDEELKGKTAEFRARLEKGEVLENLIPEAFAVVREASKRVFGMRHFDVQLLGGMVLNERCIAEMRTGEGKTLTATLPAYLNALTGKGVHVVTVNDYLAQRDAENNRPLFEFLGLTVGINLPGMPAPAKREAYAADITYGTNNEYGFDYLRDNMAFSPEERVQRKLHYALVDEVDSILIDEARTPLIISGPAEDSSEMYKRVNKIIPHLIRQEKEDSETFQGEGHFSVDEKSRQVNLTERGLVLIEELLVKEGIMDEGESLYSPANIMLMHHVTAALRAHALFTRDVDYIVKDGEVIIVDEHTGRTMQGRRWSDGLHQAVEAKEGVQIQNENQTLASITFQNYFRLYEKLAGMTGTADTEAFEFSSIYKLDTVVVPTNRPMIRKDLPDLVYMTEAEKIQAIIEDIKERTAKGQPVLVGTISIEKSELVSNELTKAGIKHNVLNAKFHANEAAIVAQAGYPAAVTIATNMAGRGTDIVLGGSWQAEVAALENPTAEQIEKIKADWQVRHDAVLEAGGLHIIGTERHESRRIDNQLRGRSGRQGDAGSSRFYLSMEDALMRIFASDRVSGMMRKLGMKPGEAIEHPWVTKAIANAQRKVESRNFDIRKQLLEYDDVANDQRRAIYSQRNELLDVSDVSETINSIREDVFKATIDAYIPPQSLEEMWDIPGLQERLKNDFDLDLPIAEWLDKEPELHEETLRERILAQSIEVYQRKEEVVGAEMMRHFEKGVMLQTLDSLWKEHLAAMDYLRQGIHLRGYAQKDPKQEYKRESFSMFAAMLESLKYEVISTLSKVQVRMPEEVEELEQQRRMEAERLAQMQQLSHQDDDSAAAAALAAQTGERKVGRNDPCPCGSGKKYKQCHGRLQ

[2] = molecular target: T1, Ubiquitin-activating enzyme e1, putative (Leishmania donovani (strain BPK282A1)) (UniProt E9BSI1); test: Leishmania donovani Ubiquitin Activating Enzyme (LdE1); assay type: functional; settings: 30 µM
T1 sequence (whole entry): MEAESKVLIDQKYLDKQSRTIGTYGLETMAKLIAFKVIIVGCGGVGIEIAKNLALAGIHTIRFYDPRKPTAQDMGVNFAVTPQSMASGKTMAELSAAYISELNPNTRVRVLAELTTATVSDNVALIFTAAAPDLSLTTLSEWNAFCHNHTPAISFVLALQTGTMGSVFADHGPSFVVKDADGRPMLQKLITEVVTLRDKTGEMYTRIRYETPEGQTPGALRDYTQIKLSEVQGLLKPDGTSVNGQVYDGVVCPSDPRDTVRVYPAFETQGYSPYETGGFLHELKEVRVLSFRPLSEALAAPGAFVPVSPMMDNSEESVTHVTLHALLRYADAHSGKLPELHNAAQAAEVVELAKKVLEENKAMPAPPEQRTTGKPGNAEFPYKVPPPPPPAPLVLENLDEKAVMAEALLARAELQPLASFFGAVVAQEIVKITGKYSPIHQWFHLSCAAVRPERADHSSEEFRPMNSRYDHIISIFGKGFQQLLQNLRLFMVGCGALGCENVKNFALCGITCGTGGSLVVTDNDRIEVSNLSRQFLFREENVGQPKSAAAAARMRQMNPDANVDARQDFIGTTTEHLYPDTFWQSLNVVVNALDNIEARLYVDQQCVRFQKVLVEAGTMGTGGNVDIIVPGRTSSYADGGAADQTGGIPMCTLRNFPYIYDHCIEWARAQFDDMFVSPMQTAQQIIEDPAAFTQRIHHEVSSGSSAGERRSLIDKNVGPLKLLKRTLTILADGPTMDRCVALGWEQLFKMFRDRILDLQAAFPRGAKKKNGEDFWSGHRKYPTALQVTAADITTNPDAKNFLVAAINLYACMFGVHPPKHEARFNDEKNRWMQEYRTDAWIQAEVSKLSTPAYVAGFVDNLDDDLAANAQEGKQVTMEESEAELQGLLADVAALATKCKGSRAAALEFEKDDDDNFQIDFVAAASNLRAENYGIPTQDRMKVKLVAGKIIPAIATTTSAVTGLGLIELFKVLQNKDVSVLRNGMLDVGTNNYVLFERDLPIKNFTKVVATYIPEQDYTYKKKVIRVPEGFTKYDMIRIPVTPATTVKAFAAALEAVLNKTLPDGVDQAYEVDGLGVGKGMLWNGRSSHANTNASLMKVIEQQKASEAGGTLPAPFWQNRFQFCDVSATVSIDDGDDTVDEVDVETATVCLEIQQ

[3] = molecular target: Sialic acid-binding Ig-like lectin 9 (Homo sapiens) (UniProt Q9Y336); test: Hs-Siglec9 ALPHAscreen SOP 20170721; settings: 10 µM
Sialic acid-binding Ig-like lectin 9 (Homo sapiens), sequence (Q9Y336 whole entry): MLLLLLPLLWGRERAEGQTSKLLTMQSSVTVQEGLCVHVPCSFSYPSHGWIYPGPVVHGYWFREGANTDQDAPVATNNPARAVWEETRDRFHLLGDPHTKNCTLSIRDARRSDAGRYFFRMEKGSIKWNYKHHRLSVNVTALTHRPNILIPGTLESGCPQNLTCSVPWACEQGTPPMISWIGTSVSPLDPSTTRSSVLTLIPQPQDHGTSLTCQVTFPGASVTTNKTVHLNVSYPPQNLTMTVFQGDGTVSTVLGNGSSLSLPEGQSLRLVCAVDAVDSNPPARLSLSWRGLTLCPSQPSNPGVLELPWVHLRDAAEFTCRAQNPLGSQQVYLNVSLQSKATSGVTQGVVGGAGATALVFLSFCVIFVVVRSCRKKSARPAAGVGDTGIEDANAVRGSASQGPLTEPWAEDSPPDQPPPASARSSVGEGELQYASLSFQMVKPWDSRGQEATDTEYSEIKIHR

[4] = system: Trypanosoma cruzi; test: Trypanosoma cruzi phosphomannomutase and mannose-1-phosphate guanylyltransferase assay; assay type: functional; settings: 10 µM
[5] = molecular target: T2, Arginase-2, mitochondrial (Homo sapiens) (UniProt P78540); test: in vitro enzyme assay to detect the production of urea directly proportional to the activity of Arginase II; assay type: functional; settings: 33.3 µM; also: in the data most compounds retested in dose-response had high values
T2 sequence (whole entry): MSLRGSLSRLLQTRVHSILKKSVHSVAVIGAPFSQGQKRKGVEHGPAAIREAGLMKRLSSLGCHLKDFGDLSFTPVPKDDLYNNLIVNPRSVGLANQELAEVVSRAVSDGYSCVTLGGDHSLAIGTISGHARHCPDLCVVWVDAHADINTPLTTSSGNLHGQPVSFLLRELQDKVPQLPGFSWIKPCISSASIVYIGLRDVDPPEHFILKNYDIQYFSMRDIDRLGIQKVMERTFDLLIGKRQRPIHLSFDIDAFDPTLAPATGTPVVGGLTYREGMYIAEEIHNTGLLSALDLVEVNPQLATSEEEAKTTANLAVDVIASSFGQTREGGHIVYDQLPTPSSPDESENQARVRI

[6] = molecular target: T3, Proteasome subunit beta (Trypanosoma cruzi) (UniProt O96673); test: Trypanosoma cruzi proteasome chymotrypsin-like activity (TcProtChymo) assay.; also: in the data most compounds retested in dose-response had high values; assay type: functional; settings: 9.37 µM
T3 sequence (whole entry): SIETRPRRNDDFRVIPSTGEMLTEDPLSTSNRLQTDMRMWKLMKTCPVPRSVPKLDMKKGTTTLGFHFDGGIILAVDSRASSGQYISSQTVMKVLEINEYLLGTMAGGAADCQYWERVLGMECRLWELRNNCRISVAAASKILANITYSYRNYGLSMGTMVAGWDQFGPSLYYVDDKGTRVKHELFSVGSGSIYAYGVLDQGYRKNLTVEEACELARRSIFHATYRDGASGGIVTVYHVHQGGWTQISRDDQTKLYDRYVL

[7] = species on record: Homo sapiens; test: To identify inhibition of the IFN signalling (Jak-Stat) pathway via expression of an eGFP reporter gene under the control of an IFN-stimulated response element (ISRE) containing MxA promoter.; assay type: functional; settings: 30 µM
[8] = molecular target: T4, Tyrosyl-tRNA synthetase, putative (Trypanosoma cruzi (strain CL Brener)) (UniProt Q4DSP6); test: Trypanosoma cruzi tyrosyl tRNA synthetase (TcYRS) _High Tyrosine SOP; assay type: functional; settings: 30 µM; also: in the data most compounds retested in dose-response had high values
T4 sequence (whole entry): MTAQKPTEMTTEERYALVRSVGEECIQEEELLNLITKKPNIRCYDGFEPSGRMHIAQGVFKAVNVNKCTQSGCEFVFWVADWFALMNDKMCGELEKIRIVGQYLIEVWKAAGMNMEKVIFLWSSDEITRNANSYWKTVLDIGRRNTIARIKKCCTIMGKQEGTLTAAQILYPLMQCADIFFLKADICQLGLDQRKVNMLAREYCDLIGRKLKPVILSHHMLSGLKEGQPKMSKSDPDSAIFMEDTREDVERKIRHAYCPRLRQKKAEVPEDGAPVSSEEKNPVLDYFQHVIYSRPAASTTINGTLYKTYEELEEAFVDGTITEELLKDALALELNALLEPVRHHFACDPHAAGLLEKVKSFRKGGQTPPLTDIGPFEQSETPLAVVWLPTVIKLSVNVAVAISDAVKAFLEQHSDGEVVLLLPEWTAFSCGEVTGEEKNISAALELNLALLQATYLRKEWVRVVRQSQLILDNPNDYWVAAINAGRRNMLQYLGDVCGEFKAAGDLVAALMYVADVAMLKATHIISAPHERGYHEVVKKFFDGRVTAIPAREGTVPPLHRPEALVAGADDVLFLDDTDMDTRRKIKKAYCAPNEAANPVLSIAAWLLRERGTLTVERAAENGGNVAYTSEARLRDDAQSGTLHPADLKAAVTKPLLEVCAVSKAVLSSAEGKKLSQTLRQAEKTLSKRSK

[9] = molecular target: T4, Tyrosyl-tRNA synthetase, putative (Trypanosoma cruzi (strain CL Brener)); test: Trypanosoma cruzi tyrosyl tRNA synthetase (TcYRS) SOP; assay type: functional; settings: 30 µM
[10] = molecular target: Chromo domain-containing protein 1 (Saccharomyces cerevisiae (strain ATCC 204508 / S288c) (Baker's yeast)) (UniProt P32657); test: ScCHD-1 Enzyme Inhibition Assay; assay type: functional; settings: 30 µM; also: in the data most compounds retested in dose-response had high values
Chromo domain-containing protein 1 (Saccharomyces cerevisiae (strain ATCC 204508 / S288c) (Baker's yeast)), sequence (P32657 whole entry, the tested form may be a part): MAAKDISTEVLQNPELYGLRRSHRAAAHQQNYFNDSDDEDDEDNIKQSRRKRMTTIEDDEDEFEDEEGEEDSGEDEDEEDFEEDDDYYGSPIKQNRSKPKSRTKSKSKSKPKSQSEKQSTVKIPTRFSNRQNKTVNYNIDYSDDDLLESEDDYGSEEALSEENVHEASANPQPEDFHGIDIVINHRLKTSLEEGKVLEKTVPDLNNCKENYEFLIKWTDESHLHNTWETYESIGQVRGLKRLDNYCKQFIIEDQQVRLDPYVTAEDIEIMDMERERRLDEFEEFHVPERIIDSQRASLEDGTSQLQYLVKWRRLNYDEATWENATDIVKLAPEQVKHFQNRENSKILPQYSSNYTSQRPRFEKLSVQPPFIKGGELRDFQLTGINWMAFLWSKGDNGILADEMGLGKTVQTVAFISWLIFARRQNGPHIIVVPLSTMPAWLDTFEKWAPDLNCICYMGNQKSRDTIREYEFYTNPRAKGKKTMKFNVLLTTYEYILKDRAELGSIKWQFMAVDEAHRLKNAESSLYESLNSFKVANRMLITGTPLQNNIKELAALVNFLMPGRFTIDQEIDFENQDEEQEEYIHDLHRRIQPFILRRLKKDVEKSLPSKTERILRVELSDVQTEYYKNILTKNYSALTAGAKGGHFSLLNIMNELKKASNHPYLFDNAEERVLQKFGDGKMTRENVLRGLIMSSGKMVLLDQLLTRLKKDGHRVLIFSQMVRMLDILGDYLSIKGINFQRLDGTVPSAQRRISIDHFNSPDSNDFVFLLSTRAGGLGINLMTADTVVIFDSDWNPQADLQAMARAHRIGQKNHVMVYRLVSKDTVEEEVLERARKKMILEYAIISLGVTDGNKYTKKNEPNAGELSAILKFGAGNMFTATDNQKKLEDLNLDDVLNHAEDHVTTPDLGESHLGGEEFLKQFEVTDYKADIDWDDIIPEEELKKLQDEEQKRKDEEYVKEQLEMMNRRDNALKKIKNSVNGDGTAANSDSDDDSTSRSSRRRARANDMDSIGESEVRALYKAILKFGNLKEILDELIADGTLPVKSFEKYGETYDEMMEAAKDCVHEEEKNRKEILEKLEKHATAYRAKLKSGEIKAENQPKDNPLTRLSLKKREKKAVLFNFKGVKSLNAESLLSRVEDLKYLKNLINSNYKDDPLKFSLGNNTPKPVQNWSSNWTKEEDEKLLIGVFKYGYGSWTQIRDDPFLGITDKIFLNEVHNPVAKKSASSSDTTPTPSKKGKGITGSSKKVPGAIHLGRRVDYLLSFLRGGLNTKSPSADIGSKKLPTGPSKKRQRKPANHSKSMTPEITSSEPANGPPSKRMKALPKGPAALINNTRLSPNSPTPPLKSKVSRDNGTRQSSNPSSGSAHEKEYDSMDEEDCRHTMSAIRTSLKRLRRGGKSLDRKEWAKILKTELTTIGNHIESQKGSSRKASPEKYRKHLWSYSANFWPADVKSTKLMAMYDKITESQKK

Row | SMILES | Percent Effect [1] [%] | Percent Effect [2] [%] | Percent Effect [3] [%] | Percent Effect [4] [%] | Percent Effect [5] [%] | Percent Effect [6] [%] | Percent Effect [7] [%] | Percent Effect [8] [%] | Percent Effect [9] [%] | Percent Effect [10] [%]
1 | COCCc1noc(CN2CCCC2c2c(C)nn(C)c2C)n1 (stereo not given) | -3.14 | 0 | 5.73 | 5.22 | -0.887 | 3.14 | -16.4 | 1.58 | 2.56 | -6.66
2 | CC(NC(=O)N1CCN(c2ccccc2)CC1)c1nncn1C (stereo not given) | 1.88 | 10.7 | -3.63 | -2.81 | 7.54 | 11.4 | 13.4 | 3.68 | 5.13 | -13.8
3 | Fc1ccccc1Cc1noc(CN2CCCC(CN3CCCC3)C2)n1 (stereo not given) | -7.22 | -2.7 | 4.23 | 7.86 | -2.45 | 3.08 | -6.53 | 6.92 | 12.2 | -3.21
4 | O=C(NCc1cc[nH]n1)N(CCCO)C1CCc2ccccc21 (stereo not given) | -1.28 | 8 | -0.45 | 0 | -1.77 | 2.29 | 1.81 | 3.68 | 2.56 | -7.56
5 | Cc1cnn(CC2CN(CC(=O)NCCc3cccs3)CCO2)c1 (stereo not given) | -3.45 | 0 | 6.55 | -4.62 | 0.887 | 3.48 | 9.62 | 4.74 | -2.56 | -0.407
6 | CCOc1ccc(Cl)c(C(=O)NCc2ccc(C(=O)NC)cc2)n1 | -5.52 | 15.4 | -5.92 | 4.79 | 4.92 | 8.62 | 9.74 | 5.26 | 20.5 | 0.666
7 | CCn1ccnc1CN1CCC(N(C)Cc2ncc(C)o2)C1 (stereo not given) | -0.494 | 13.3 | -7.04 | -3.21 | 3.1 | 12.5 | 14.6 | 10 | 17.9 | -11.2
8 | CC(c1cccc(S(N)(=O)=O)c1)N(C)CCOc1ccccc1 (stereo not given) | -0.74 | -15.6 | 10.5 | -4.48 | -5.12 | 2.1 | 14.4 | -1.96 | -2.35 | 1.25
9 | O=C(C1CC=CC1)N1CCC2(CC1)CN(Cc1ccccn1)CCO2 | -2.34 | 1.3 | -0.373 | 2.63 | -4.86 | 5.74 | -19 | 1.58 | 5.13 | 3.73
10 | c1ccc(-c2cnc(CNC3CCCN(c4cccnn4)C3)o2)cc1 (stereo not given) | -1.65 | -23.1 | 5.28 | 6.48 | 1.23 | 0.0853 | 7.96 | 14.8 | 22.9 | -1.17
11 | Cc1cc(CNc2cc(Cl)ccc2Cl)no1 | -0.772 | 0 | 3.56 | 4.79 | 0 | 4.69 | 8.6 | -11 | 6.02 | -0.0633
12 | Cc1noc(C)c1C(=O)N1CC[C@H]2C[C@@H](c3ccncn3)O[C@@H]2C1 | -7.73 | 6.49 | 0.544 | -1.46 | -2.43 | 11.7 | -4.26 | 5.79 | 15.4 | -2
13 | COCC(=O)N1CC[C@@H](N2CCOCC2)[C@@H]1Cc1ccccc1 | -3.93 | 14.3 | -1.41 | 0.0974 | 13.8 | 22 | -2.33 | 17.4 | 15.4 | 2.12
14 | Cc1ccccc1CN(C)Cc1nc2c(cnn2C)c(=O)[nH]1 | -0.754 | 10.3 | -3.07 | 1.41 | -0.82 | 16.8 | 7.6 | 8.13 | 18.1 | -3.59
15 | Cc1cnn(CC2CCCCN2Cc2cc(C)on2)c1 (stereo not given) | -1.2 | 10.3 | 3.02 | -0.282 | -0.82 | 1.45 | 8.23 | 1.44 | 10.8 | -2.89
16 | O=C(c1cccs1)N1CC[C@H](O)[C@@H]1Cc1ccccc1 | -8.07 | 9.09 | 8.03 | -0.563 | 0.457 | 0.601 | 23.5 | 0.966 | 7.5 | -9.97
17 | c1ccc(CN2CCc3nnc(CN4CCCCC4)n3CC2)nc1 | -8.66 | 1.3 | -4.58 | -3.41 | -4.86 | 18.1 | 0.921 | 0.526 | 2.56 | -0.472
18 | Cc1cccnc1C(=O)N1CCCCC1c1[nH]ncc1S(C)(=O)=O (stereo not given) | -3.04 | 6.67 | 0.367 | -1.97 | 6.64 | 4.76 | 0.716 | 7.41 | 7.5 | -19.6
19 | Cc1nnc(NC(=O)CN2CCCC(Cn3cncn3)C2)s1 (stereo not given) | -3.75 | 10.7 | 7.25 | 1.41 | 6.21 | 12.3 | -17.8 | 5.79 | 10.3 | -8.83
20 | COc1cccc(C(=O)NCCCN2CCc3ccccc3C2)c1OC | -0.301 | -5.33 | 7.23 | -2.81 | 1.77 | -5.34 | 10.1 | 2.63 | 0 | -4.32
21 | COC(=O)C1CCN(C(=O)c2ccc(N(C)S(C)(=O)=O)c(C)c2)CC1 | -3.72 | -2.7 | -4.09 | -31.3 | -1.75 | 13.7 | -11.3 | 2.66 | 2.44 | 3.29
22 | CC(C)N1CCO[C@H]2CN(C(=O)c3ccc(N(C)C)cc3)C[C@H]21 | -3.12 | 1.3 | -9.38 | -6.13 | 3.64 | 15.6 | 4.68 | 8.95 | 12.8 | -3.55
23 | COc1ccc(CNCc2ccnc(N3CCOCC3)c2)cc1OC | -2.27 | 33.3 | -6.8 | 5.16 | -8.61 | 10.7 | 11.3 | 6.22 | 20.5 | -7.91
24 | CN(C)Cc1ccc(C2CCCCN2C(=O)c2cc(C3CC3)n[nH]2)cc1 (stereo not given) | -11.5 | -2.7 | 0.279 | -2.23 | -1.05 | 11.3 | 19.7 | 5.85 | 9.76 | -0.312
